# In ChEMBL document CHEMBL3988442, “University of Dundee, Small-Polar-MMV Screening Library” (2021):
# Screen size: about 53,000 compounds; about 900 (1.7%) showed an effect of 50% or more. This excerpt belongs to a sample that is enriched for strong results.
# Tested on: Mycobacterium tuberculosis
# Assay: Cornell - Phenotypic assay to identify agents that inhibit growth of Mycobacterium tuberculosis
# Assay type: functional
# Parameters: scale not given: direction of the effect not stated beside the values
# Conditions: 10 mM as filed; unlikely as a test dose
row,Compound,Percent Effect
1,CC(C)CNC(=O)CNC(=O)c1nc(Cc2c(Cl)cccc2Cl)no1,50.66%
2,NC(=O)C1=NC2=NS(=O)(=O)c3ccccc3N2N1Cc1ccc(Cl)cc1,106.1%
3,CN(Cc1cccnc1)c1nc(-c2ccccn2)nc2c1CCNCC2,31.77%
4,CCN1CCCC1CNC(=O)Cc1c(C)n[nH]c1-c1ccc(OC)cc1 (stereo not given),17.71%
5,CCOCCN(C)C(c1cccnc1)c1ccc(F)cc1F (stereo not given),14%
6,Cc1cc(N2CCSCC2)ccc1NC(=O)N(CCO)C1CC1,109.4%
7,Cc1nc(C)c(C(=O)N2CCc3nnc(C4CCCCN4C)n3CC2)s1 (stereo not given),54.31%
8,CC(C)(C)n1ncc2c(=O)[nH]c(N3CCN(CCO)CC3)nc21,21.4%
9,COc1cccc(C(C)N2CCN(S(C)(=O)=O)CC2)c1 (stereo not given),-32.99%
10,CN(C)S(=O)(=O)N1CCN(c2ccnc(N3CCCC3)n2)CC1,12.56%
11,COc1cccc2ncn(C(C)Cn3cccn3)c(=O)c12 (stereo not given),-18.84%
12,COc1cc2c(cc1CN1CCC3(CCCN(C)C3=O)C1)OCCO2 (stereo not given),14.22%
13,CN(CCCOc1ccccc1)Cc1nc2c(cnn2C)c(=O)[nH]1,27.35%
14,CC(Cn1cccn1)NCc1csc(-c2cccs2)n1 (stereo not given),61.96%
15,Cc1ccc(OCC(=O)Nc2cc(C(=O)O)cc(S(C)(=O)=O)c2)cc1C,18.88%
16,Cc1cccc2c1C(=O)NC1(CCOCC1)N2,17.55%
17,C[C@H](NC(=O)N1CCN(c2ccc(Cl)cc2)CC1)C(=O)N1CCSCC1,11.26%
18,CC(C)NC(=O)Cn1ccc2c(Cl)cccc21,18.88%
19,Cc1occc1C(=O)N1CCC2(CC1)CN(c1ccccn1)CCO2.O=C(O)C(F)(F)F,15.62%
20,Cn1ncc(NC(=O)c2noc3c2CCCC3)c1C(=O)N1CCCCC1,1.181%
21,Cn1cc(CN2CCC(c3ncc(Cl)cc3S(C)(=O)=O)CC2)cn1,39.28%
22,Cc1ccc(S(=O)(=O)Nc2cccnc2O)cc1C,-38.51%
23,Cn1c(NCc2ccc(C(N)=O)cc2)nc2cc(Cl)ccc21,60.39%
24,Cc1nc(C)n(CC2CCCN2Cc2cccc3c2OCCO3)n1 (stereo not given),-6.241%
25,CCC1CN(CCCNS(C)(=O)=O)c2ccccc2O1 (stereo not given),99.54%

row,Compound,Percent Effect
1,Cc1ccc(-c2nc(CCNCc3ccncc3)co2)cc1,55.33%
2,COCC1CN(Cc2ccc(F)cc2)Cc2nn(C)cc21.O=C(O)C(F)(F)F (stereo not given),21.43%
3,CN1CCCC1CCNC(=O)c1ccccc1-n1cc(CN)cn1 (stereo not given),7.916%
4,O=C(Nc1cccnn1)NC(CCCO)c1ccccc1 (stereo not given),-8.222%
5,CCOCCC1(CNC(=O)c2ccncc2)CCC1,19.62%
6,CCN(C(=O)Cc1ccc(NC(=O)NC2CC2)cc1)c1ccccc1,-6.305%
7,O=C(O)C(F)(F)F.c1cnc(N2CCO[C@H]3[C@H](OCC4CCOCC4)CC[C@@H]32)nc1,-2.783%
8,CC1c2cccn2CCN1C(=O)CCc1nc(C2CC2)no1 (stereo not given),7.661%
9,CCc1cc(NCc2ccccc2CN2CCCC2)n2ncnc2n1,-6.247%
10,COc1cccc(OC2CN(C(=O)c3c(C)noc3C)C2)c1,10.7%
11,CN1CCC(Cc2cc(N(C)C)ncn2)C1 (stereo not given),2.45%
12,O=C(NC1CC1)C1(Cc2ccccc2-c2ccncc2)CCOCC1,-4.384%
13,O=C(Nc1cnn(Cc2ccc(Cl)cc2)c1)N[C@@H]1C=C[C@H](CO)C1,24.39%
14,Cc1ccoc1-c1nnc(CNCCn2cccn2)o1,-13.89%
15,COC(=O)c1ccc(N2CCC(c3ccccc3)CC2)nn1,26.44%
16,CCC(=O)Nc1ccc(F)c(S(=O)(=O)NC(C)(C)C)c1,-2.357%
17,Cc1nc[nH]c1CNCc1cccnc1N(C)C1CCCCC1,-125.1%
18,COc1ccc2c(c1)CC(C1CCOCC1)N(C(=O)c1ccnn1C)C2 (stereo not given),13.18%
19,CCc1cnc(CN(C(C)=O)C2CCN(CCc3ccccc3)C2)o1 (stereo not given),-5.219%
20,O=C(Nc1ccccn1)NC(CCCO)c1ccccc1 (stereo not given),-24.69%
21,CNC(=O)c1cc(C)nc(C2(C)CCCN2c2cc(C)ncn2)n1 (stereo not given),-3.041%
22,Cc1ccccc1OC1CCN(CC(=O)Nc2cn(C)nc2C)CC1,69.1%
23,Cc1cccc(-c2noc(C)c2C(=O)NC2CCCOC2)c1.O=C(O)CC(O)(CC(=O)O)C(=O)O (stereo not given),20.12%
24,O=C(NS(=O)(=O)c1cccnc1)C1CC(c2ccccc2)=NO1 (stereo not given),35.93%
25,COCCNc1nc(-n2nc(C)cc2C)nc2sc3c(c12)CCCC3,-12.48%

row,Compound,Percent Effect
1,Cc1nn(CC(=O)N2CCN(c3ccc(F)cc3)CC2)c(C)c1Cl,-1.208%
2,Cc1ccc(S(=O)(=O)Nc2ccc(-n3cccc3C(=O)O)c(C)c2)s1,77.19%
3,Cc1nn(C)cc1S(=O)(=O)N[C@@H]1CCC[C@@H](N2CCCC2)[C@@H]1O,19.92%
4,Cn1cnc(CN2Cc3nccn3CC2c2ccccc2)c1 (stereo not given),25.78%
5,Cn1cnnc1SCc1cc2c(cc1Cl)OCO2,23.01%
6,O=c1oc2ccccc2n1CCN(CC1CCOC1)C1CC1 (stereo not given),23.76%
7,CS(=O)(=O)c1ccc(NCC2CCCO2)c(S(C)(=O)=O)c1 (stereo not given),-21.42%
8,CCC(CN1CCCC1)n1cncc1-c1cnn(-c2ccccc2)c1.Cl (stereo not given),55.09%
9,Cc1ncc(C(=O)NCCNC(=O)c2ccccc2)s1,-13.65%
10,Cc1noc(-c2ccc(-n3ncc(C(=O)O)c3C)nc2)n1,11.73%
11,COc1ncccc1CN1Cc2nccn2CC(CN2CCCC2)C1 (stereo not given),6.883%
12,CCCc1nnc(N2CC[C@@](O)(C3CCOCC3)[C@H](C)C2)s1,-20.29%
13,Cc1ccccc1OC1CCN(CC(=O)Nc2c(C)nn(C)c2C)CC1,59.98%
14,c1cncc(CN2CCCCC2c2ccc(Nc3cnccn3)nc2)c1 (stereo not given),29.23%
15,COCCC(=O)NCc1ccc(-c2ccccc2C(=O)O)cn1,57.39%
16,Fc1cccc(Cl)c1CNCCOc1ccccn1,41.65%
17,CN(Cc1nc2ccccc2n1C)C(=O)CCc1cscn1,3.18%
18,O=C(O)CCCN1C[C@@H](c2ccccc2F)[C@@]2(CCCCC(=O)N2)C1,43.05%
19,COCCNc1cc(-c2ccccc2S(N)(=O)=O)c2cc[nH]c2n1,21.18%
20,COc1c(CC2CC(CO)=NO2)c(Br)c2c(c1OC)OCO2 (stereo not given),-3.025%
21,CC(NCCn1c(=O)oc2ccccc21)c1ccccn1 (stereo not given),11.05%
22,Cc1cncc(C2CCN(Cc3cnc(C)nc3)CC2)n1,56.88%
23,COc1ccc(-n2cc(CCO)cn2)cc1C,105.1%
24,Cc1nc(N(C)C)cc(C2(C)CCNCC2)n1,3.518%
25,CN(Cc1cc2cc(F)ccc2[nH]1)C(=O)C1CC(=O)N(C(C)(C)C)C1 (stereo not given),23.39%

row,Compound,Percent Effect
1,O=C(Nc1ccccc1)c1ccc(NCc2ccccc2CO)nn1,16.95%
2,Cn1nccc1-c1cncc(C2CCCN(S(C)(=O)=O)C2)n1 (stereo not given),20.84%
3,Cc1nc(NC(=O)c2c(-n3cnnn3)sc3c2CCCC3)sc1C,19.43%
4,CC(=O)N1CCN(C(C)c2nnc(CC(C)C)o2)CC1 (stereo not given),3.173%
5,CNc1cc(CCNC(=O)CC(C)C)nc(-c2ccccn2)n1,53.37%
6,Cc1nc(C)n(CC(=O)N2CCCC(c3cc4ccccc4cn3)C2)n1 (stereo not given),-16.13%
7,Cc1ccc2c(n1)N(Cc1cccnc1)CCN(C(=O)C1CC=CC1)C2,30.61%
8,CC1CCC(NS(=O)(=O)CC(=O)NCC2CCC2)CC1 (stereo not given),57.41%
9,Cc1nn(-c2ccc(F)cc2)c2[nH]nc(N)c12,67.22%
10,Cc1noc(NC(=O)c2ccc(Br)o2)n1,16.32%
11,Cc1ncc(C(=O)N2CC(C(=O)N3CCOCC3)C2)c(C)n1,-7.514%
12,COc1ccc(CNC(=O)CNc2cc3c(cc2Cl)OCCO3)cc1,-25.81%
13,C[C@@H]1CN(c2nc3c(cc2C(N)=O)CCC3)CC[C@@]1(O)C1CCC1,6.158%
14,COc1ccc(F)cc1CN(CC(N)=O)C(C)C,-0.4736%
15,COC(=O)c1sccc1S(=O)(=O)N1CCC(Oc2ncccc2Cl)CC1,63.53%
16,O=C(c1ccoc1)N1CC[C@@H]2O[C@@H](COCc3ccncc3)CC[C@@H]21,17.45%
17,CC(C)(C)NS(=O)(=O)c1cc(NC(=O)C2CC2)ccc1F,50.55%
18,COCC(=O)NCCc1nc2cc(-c3ccc(OC)cc3)ncn2n1,48.11%
19,CNC(=O)[C@@H]1CN(Cc2ccccc2)C[C@H]1C(=O)c1ccc(F)cc1,28.54%
20,O[C@@H]1CN(c2cnc3ccccc3n2)CC[C@H]1c1ccc2c(c1)OCO2,102.9%
21,Cc1cnc(Nc2cccc(C3CCCN3Cc3cn(C)nc3C)n2)s1 (stereo not given),23.5%
22,Cc1cccc(C(=O)NCCNS(=O)(=O)c2cccs2)c1C,27.49%
23,COc1c(C)cnc(CN(C)C(=O)c2cccc(NC(N)=O)c2)c1C,25.72%
24,CCc1ccc2c(C3CN(S(C)(=O)=O)C3)ncn2c1,13.01%
25,NC(c1ccccc1)c1ccc(OC(F)F)cc1 (stereo not given),11.06%
